Measurements from the supplement of paper PMC10849652.
About 8,800 targets were measured; listed, in parts, are those with a hit and a random draw of the rest. About 0.5% of all pairs of compound and target were hits. A number with no mark means an inactive call.

Tests used:
Assay in all cases: log2 fold change, soluble protein after heating vs DMSO (PISA); higher = thermal stabilisation; K562 lysate, 10 uM; active = over 0.2 and 3.5 SD of the protein, either way, in both replicates (recomputed)
erlotinib = compound: C#Cc1cccc(Nc2ncnc3cc(OCCOC)c(OCCOC)cc23)c1 [erlotinib]
Outline: (§1)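 Pellets of K562 cells were dounce-homogenised in PBS pH 7.4 with 1 mM MgCl2, and the crude extract was held at 1 mg/mL protein for a 30 min treatment with 10 μM compound. Aliquots were heated for 3 min over 48°C-58°C and pooled before NP-40 was added to 0.5% at 4°C. The supernatant from 21,000xg for 90 min was quantified by TMTpro 16plex LC-MS/MS with channel sums equalised. Values are reported from duplicates as log-two fold change in thermal stability relative to solvent controls.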

[1] = compound: C/C(=N\NC(=O)C1=CC(=CC=C1)S(=O)(=O)N2CCOCC2)/C3=C(C=CC(=C3)Cl)O
Outline: as §1

[2] = compound: C1=CC(=CC=C1C2=NC3=C(N2)C=C(C=C3)C(=O)N)OC4=CC=C(C=C4)Cl
Outline: as §1

[3] = compound: C1=CC2=C(C=CC(=C2)/C=C\3/C(=O)NC(=NCC4=CC=CS4)S3)N=C1
Outline: as §1

[4] = compound: C1=CC=C(C=C1)C2=NC(=C(N2)C3=CC=NC=C3)C4=CC(=C(C=C4)Cl)O
Outline: as §1

[5] = compound: C1=CC=C2C(=C1)C3=NNC4=CC=CC(=C43)C2=O
Outline: as §1

[6] = compound: C1CCN(C1)C(=O)NC2=CC=CC(=C2)NC3=NC=C(C(=N3)NCCC4=CN=CN4)Br
Outline: as §1

[7] = compound: C1CN(CCC1(CC2=CC=C(C=C2)Cl)N)C3=NC=NC4=C3C=CN4
Outline: as §1

IRAK-1-4 Inhibitor I = compound: C1COCCN1CCN2C3=CC=CC=C3N=C2NC(=O)C4=CC(=CC=C4)[N+](=O)[O-] [IRAK-1-4 Inhibitor I]
Outline: as §1

[8] = compound: CC(=O)c1cnc2ccc(-c3cc(Cl)c(O)c(Cl)c3)nc2c1N[C@H]1CC[C@H](CN(C)C)CC1
Outline: as §1

ralimetinib = compound: CC(C)(C)Cn1c(N)nc2ccc(-c3[nH]c(C(C)(C)C)nc3-c3ccc(F)cc3)nc21 [ralimetinib]
Outline: as §1

[9] = compound: CC(C)(O)CC(=O)NCCn1ccc2ncnc(Nc3ccc(Oc4cccc(C(F)(F)F)c4)c(Cl)c3)c21
Outline: as §1

[10] = compound: CC(C)C1=C2N=C(C=C(N2N=C1)NCC3=CC=CC=C3)NCCCCCCN
Outline: as §1

[11] = compound: CC1=C(C(CC(=O)N1)C2=CC=C(C=C2)C(F)(F)F)C(=O)NC3=C(C=C4C(=C3)C=NN4)F
Outline: as §1

[12] = compound: CC1=C(C2=C(C=C1)C(=O)C3=CC=CC=C3N2CCCN)C
Outline: as §1

[13] = compound: CC1=C(C=C(C=C1)NC(=O)C2=CC(=CC=C2)C(C)(C)C#N)NC3=CC4=C(C=C3)N=CN(C4=O)C
Outline: as §1

[14] = compound: CC1=C(C=C(C=C1)NC(=O)C2=CC(=CC=C2)N(C)C)NC(=O)C3=CC=C(C=C3)O
Outline: as §1

[15] = compound: CC1=CC=C(C=C1)SC2=C3C=C(SC3=CN=C2)C(=O)N
Outline: as §1

[16] = compound: C1=CC2=NC=CN=C2C=C1/C=C/3\C(=O)NC(=O)S3
Outline: as §1

ibrutinib = compound: C=CC(=O)N1CCC[C@@H](n2nc(-c3ccc(Oc4ccccc4)cc3)c3c(N)ncnc32)C1 [ibrutinib]
Outline: as §1

UniProt Q7Z3E2, sequence (Q7Z3E2 whole entry, looked up): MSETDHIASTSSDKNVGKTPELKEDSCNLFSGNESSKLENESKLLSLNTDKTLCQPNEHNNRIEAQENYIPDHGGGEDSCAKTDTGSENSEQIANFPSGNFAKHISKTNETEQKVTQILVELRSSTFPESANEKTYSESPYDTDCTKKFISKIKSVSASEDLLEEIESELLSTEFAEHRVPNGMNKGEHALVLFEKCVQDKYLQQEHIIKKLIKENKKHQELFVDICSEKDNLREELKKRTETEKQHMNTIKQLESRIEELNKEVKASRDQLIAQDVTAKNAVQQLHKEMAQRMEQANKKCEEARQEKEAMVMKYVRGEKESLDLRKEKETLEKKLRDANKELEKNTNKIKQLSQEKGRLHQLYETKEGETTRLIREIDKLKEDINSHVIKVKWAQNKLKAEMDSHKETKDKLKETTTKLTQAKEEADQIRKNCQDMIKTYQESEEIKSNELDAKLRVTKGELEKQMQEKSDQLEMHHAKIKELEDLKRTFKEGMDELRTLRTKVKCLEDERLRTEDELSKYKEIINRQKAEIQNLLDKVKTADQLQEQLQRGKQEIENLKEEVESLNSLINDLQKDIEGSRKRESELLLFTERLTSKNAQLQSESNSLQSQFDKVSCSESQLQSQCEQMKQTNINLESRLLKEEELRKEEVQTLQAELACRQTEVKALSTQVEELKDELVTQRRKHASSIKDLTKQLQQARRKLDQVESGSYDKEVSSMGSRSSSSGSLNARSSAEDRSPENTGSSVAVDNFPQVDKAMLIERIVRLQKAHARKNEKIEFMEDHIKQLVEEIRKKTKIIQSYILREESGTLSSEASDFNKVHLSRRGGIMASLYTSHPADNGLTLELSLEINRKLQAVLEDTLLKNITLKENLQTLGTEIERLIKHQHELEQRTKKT
UniProt Q9H0Y0, sequence (Q9H0Y0 whole entry, looked up): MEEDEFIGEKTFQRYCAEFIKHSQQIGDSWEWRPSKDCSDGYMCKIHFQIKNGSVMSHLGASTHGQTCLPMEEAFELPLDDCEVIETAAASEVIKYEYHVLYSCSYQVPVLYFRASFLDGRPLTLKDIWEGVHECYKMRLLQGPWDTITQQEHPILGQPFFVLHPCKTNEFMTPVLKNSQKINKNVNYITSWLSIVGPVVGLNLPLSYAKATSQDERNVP
UniProt Q15059, sequence (Q15059 whole entry, looked up): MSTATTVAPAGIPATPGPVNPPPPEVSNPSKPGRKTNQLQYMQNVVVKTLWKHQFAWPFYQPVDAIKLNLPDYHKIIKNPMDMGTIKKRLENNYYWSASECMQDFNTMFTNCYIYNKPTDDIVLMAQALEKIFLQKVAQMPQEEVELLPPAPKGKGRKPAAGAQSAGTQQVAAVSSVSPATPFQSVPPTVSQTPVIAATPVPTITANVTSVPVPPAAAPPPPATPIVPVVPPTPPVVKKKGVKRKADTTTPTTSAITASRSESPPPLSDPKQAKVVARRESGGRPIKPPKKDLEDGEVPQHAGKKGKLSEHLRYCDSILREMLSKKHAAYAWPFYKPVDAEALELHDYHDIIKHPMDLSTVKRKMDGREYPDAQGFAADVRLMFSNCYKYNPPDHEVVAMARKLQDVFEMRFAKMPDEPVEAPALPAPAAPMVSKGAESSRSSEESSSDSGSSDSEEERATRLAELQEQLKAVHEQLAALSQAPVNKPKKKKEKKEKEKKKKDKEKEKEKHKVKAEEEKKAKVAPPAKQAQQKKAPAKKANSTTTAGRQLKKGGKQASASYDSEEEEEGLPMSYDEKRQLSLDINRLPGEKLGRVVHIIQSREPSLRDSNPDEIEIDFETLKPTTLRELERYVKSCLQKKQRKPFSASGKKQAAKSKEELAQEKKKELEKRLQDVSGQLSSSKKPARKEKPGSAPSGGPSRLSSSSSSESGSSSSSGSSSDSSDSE
UniProt Q15834, sequence (Q15834 whole entry, looked up): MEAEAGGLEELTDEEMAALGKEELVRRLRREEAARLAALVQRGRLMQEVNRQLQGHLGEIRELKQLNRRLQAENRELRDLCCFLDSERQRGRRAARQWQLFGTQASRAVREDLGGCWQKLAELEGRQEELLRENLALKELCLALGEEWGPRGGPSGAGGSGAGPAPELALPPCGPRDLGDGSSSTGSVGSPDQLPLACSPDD
UniProt Q13315, sequence (Q13315 whole entry, looked up): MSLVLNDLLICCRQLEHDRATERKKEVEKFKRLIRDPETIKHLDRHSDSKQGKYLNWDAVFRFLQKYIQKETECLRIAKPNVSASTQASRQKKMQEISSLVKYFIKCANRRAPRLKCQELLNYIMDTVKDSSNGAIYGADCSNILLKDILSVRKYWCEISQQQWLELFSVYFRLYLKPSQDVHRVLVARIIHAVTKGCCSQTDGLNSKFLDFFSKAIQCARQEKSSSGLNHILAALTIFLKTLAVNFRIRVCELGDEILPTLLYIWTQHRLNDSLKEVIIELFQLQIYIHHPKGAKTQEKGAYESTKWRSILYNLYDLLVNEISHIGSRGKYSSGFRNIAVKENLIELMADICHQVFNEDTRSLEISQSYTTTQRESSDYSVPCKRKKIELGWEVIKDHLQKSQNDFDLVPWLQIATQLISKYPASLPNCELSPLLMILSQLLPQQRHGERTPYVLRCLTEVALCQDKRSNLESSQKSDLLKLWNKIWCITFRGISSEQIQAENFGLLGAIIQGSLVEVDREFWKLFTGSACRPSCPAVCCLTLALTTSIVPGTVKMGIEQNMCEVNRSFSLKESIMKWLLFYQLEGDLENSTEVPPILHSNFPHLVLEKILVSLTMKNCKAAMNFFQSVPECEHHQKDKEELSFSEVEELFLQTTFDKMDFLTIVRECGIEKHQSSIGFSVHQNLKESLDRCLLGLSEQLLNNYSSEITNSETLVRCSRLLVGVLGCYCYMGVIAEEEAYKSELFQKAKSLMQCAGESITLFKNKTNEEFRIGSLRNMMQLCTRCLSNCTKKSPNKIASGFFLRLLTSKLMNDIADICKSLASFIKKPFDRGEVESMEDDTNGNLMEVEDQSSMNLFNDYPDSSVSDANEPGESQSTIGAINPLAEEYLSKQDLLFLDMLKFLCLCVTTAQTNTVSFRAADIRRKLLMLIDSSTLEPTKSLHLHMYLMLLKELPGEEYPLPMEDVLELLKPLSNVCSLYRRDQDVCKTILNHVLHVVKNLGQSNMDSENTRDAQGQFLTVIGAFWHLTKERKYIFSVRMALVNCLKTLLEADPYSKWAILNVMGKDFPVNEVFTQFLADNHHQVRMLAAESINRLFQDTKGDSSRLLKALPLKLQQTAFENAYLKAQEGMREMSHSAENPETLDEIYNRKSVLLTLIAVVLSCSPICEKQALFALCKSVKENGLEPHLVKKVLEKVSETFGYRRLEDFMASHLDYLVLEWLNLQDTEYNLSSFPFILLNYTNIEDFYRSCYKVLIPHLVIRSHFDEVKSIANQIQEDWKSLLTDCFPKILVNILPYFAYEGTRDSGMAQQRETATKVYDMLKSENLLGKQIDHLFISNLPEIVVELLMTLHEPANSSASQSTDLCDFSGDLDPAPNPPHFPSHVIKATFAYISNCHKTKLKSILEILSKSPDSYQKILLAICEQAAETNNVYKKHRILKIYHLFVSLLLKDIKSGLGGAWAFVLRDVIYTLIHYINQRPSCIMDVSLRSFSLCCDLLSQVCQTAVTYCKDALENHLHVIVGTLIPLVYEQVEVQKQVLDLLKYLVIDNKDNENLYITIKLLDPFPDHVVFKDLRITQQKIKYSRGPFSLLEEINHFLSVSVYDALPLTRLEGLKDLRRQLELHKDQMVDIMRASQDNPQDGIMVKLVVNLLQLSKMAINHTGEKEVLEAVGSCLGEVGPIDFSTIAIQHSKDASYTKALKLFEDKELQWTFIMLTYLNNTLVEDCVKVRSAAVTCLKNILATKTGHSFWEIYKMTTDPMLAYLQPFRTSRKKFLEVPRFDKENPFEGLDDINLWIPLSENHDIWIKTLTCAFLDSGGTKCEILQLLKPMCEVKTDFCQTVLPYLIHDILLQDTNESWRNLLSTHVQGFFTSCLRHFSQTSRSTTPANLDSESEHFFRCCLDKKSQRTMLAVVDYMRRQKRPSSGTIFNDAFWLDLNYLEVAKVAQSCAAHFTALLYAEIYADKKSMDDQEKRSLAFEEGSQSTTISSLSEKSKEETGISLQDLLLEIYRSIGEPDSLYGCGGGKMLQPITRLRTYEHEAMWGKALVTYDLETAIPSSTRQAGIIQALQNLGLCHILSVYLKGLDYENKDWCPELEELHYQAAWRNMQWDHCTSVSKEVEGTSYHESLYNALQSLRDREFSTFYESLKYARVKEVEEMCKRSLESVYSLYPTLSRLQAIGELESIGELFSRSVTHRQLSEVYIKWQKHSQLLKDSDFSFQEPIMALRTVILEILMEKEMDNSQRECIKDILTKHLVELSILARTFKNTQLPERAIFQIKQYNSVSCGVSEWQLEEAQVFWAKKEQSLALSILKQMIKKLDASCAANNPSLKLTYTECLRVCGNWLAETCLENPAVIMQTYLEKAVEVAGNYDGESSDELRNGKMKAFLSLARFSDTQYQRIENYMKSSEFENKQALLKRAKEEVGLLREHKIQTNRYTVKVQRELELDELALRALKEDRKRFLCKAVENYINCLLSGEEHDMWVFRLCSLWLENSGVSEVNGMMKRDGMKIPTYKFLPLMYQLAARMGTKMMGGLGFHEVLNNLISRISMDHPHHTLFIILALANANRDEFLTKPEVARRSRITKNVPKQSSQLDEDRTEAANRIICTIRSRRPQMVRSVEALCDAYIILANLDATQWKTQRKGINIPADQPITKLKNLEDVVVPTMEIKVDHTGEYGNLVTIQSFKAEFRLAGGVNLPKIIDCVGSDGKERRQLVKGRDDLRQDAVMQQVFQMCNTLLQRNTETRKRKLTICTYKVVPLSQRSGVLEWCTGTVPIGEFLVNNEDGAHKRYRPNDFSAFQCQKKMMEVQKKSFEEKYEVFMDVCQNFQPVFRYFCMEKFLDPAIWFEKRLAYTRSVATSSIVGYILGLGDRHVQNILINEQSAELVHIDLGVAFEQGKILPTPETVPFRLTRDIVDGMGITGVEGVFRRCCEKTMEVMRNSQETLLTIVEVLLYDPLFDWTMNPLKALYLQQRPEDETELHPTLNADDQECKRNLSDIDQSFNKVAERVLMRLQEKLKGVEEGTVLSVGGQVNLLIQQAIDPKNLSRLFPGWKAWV

Target	log2 fold change (erlotinib)	log2 fold change [1]	log2 fold change [2]	log2 fold change [3]	log2 fold change [4]	log2 fold change [5]	log2 fold change [6]	log2 fold change [7]	log2 fold change (IRAK-1-4 Inhibitor I)	log2 fold change [8]	log2 fold change (ralimetinib)	log2 fold change [9]	log2 fold change [10]	log2 fold change [11]	log2 fold change [12]	log2 fold change [13]	log2 fold change [14]	log2 fold change [15]	log2 fold change [16]	log2 fold change (ibrutinib)
C1orf131 isoform 5 (UniProt Q8NDD1)	-0.006	-0.094	0.051	-0.058	-0.013	-0.001	-0.062	-0.011	0.067	0.041	0.06	-0.056	0.028	-0.016	-0.071	0.08	0.025	-0.043	–	–
AVEN (UniProt Q9NQS1)	0.111	0.077	-0.205	-0.079	0.06	0.055	-0.023	-0.013	-0.096	–	-0.061	-0.079	0.055	0.009	0.027	0.1	-0.08	–	0.183	-0.03
ATG10 (UniProt Q9H0Y0)	0.062	0.043	-0.011	-0.012	0.035	0.086	-0.004	-0.004	0.022	–	0.001	-0.013	-0.062	-0.132	0.063	0.053	0.012	–	-0.01	0.057
C12orf45 (UniProt Q8N5I9)	-0.038	-0.113	0.027	0.009	0.009	0.009	-0.018	0.009	-0.002	0.003	0.005	0.014	0.033	-0.021	-0.02	-0.018	0.02	-0.043	-0.037	0.027
CCDC85B (UniProt Q15834)	-0.126	0.22	-0.066	-0.022	-0.058	0.015	-0.361	-0.203	0.011	-0.248	-0.001	0.05	0.056	–	0.004	-0.016	-0.163	0.014	-0.001	0.215
BBS7 (UniProt Q8IWZ6)	-0.095	0.146	-0.014	-0.034	0.057	-0.098	-0.068	0.082	0.022	–	0.047	0.015	-0.021	0.077	0.182	0.181	-0.013	–	–	–
CDC25C (UniProt P30307)	0.007	-0.157	-0.061	0.042	0.026	-0.148	-0.035	-0.058	-0.039	0.01	0.013	0.091	-0.027	0.026	0.059	-0.022	-0.004	-0.019	-0.031	0.006
CEBPZOS (UniProt A8MTT3)	-0.038	0.013	0.004	0.003	-0.014	0.006	-0.011	0.005	-0.015	0.02	0.035	0.022	-0.047	-0.054	0.04	0.112	-0.032	0.012	–	–
CDK5 (UniProt Q00535)	-0.018	-0.065	0.126	-0.041	0.01	–	0.367	0.004	0.033	0.53 (active)	0.004	-0.023	-0.032	-0.034	-0.006	-0.052	0.023	-0.058	-0.023	0.015
CEP152 (UniProt O94986)	-0.011	-0.043	0.142	-0.1	0.099	0.123	-0.07	0.073	0.086	–	0.144	-0.092	-0.062	-0.04	-0.071	0.095	-0.067	–	0.139	-0.077
BRD3 (UniProt Q15059)	-0.005	0.084	-0.065	0.004	–	-0.013	-0.001	0.036	–	0.04	–	–	0.095	-0.054	-0.033	0.059	–	-0.074	-0.033	-0.011
CDKN1B (UniProt P46527)	-0.079	-0.067	0.011	0.012	-0.038	0.03	0.045	0.003	-0.086	0.013	0.037	0.069	-0.037	–	-0.053	-0.325	-0.019	0.017	0.026	0.141
CHD1L (UniProt Q86WJ1)	-0.017	0.007	-0.028	0.036	-0.014	-0.054	-0.012	0.013	0.003	0.03	0.024	-0.011	-0.001	0.008	-0.043	0.029	0.061	0.019	0.031	-0.032
CCDC186 (UniProt Q7Z3E2)	-0.018	0.026	0.01	0.007	-0.009	-0.027	-0.039	0.007	0.016	-0.025	-0.001	-0.056	-0.086	0.006	0.021	-0.016	0	-0.023	-0.03	0.024
BUB1B isoform 3 (UniProt O60566)	0.019	0.013	-0.002	-0.026	0.021	-0.039	-0.031	-0.008	-0.016	-0.007	0.001	0.021	0.003	-0.001	0.004	-0.028	0.003	0.001	0.01	0.035
ATR (UniProt Q13535)	-0.025	-0.012	-0.055	0.336	0.125	0.071	-0.005	0.125	-0.025	0.319	0	-0.037	0.016	-0.015	-0.031	0.032	0.039	-0.053	0.255	0.06
ATM (UniProt Q13315)	0.02	-0.031	-0.02	-0.064	-0.001	0.043	-0.016	-0.042	0.007	0.253 (active)	0.013	-0.021	0.04	0.002	-0.027	-0.014	-0.015	-0.013	-0.052	0.027
